Active and inactive are the calls of the source. Unless noted, calls come from the whole dose curve.
molecular target: Gonadotropin-releasing hormone receptor (Homo sapiens) (UniProt P30968); assay: Human gonadotropin-releasing hormone receptor (GnRHR) small molecule agonists, calcium flux assay in GnRHR-HEK293 cells (AID 1920063); conditions: calcium flux fluorescence, agonist mode; series mostly up to 57.6 µM; activity change: at the top concentration; note: nearly all actives have a fitted effect of over 35% in size
Outline: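 Fluorescence kinetics (480 nm excitation, 540 nm emission; 3 min, 1 s steps) report calcium mobilisation in human GnRHR-HEK293 cells in agonist mode. Dye incubation: 1 h, 37 C.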
% is set by controls: 0 for no effect and ±100 for the full control effect.

Gonadotropin-releasing hormone receptor (Homo sapiens), sequence (P30968 whole entry, looked up): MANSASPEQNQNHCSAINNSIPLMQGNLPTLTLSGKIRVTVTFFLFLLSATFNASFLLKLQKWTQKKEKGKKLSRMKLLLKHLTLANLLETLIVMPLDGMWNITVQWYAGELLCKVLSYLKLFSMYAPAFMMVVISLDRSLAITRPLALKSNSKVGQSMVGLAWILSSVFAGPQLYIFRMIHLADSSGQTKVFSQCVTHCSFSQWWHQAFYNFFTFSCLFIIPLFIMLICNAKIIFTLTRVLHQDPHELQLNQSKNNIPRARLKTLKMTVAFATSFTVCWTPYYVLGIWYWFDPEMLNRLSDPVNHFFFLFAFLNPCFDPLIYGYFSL

Row | Structure (SMILES) | activity change
1 | C=C(C)C(=O)OCCOCCOC(=O)C(=C)C | -0.174% (inactive)
2 | CCCC(=O)O[C@]1(C(=O)COC(=O)CC)CC[C@H]2[C@@H]3CCC4=CC(=O)CC[C@]4(C)[C@H]3[C@@H](O)C[C@@]21C | 1.71% [at 11.8 µM, active compounds read high] (inactive)
3 | O=Cc1ccccc1Cl | 0.124% (inactive)
4 | CC(C)=CCCC(C)CC(=O)O (centres undefined) | -0.87% (inactive)
5 | CC(C)(COC(=O)c1ccccc1)COC(=O)c1ccccc1 | -0.445% (inactive)
6 | CN(C)CCOC(=O)C(c1ccccc1)C1(O)CCCC1 (centres undefined) | -0.452% [at 26.4 µM, active compounds read high] (inactive)
7 | CCCC(=O)O[C@]1(C(=O)CO)CC[C@H]2[C@@H]3CCC4=CC(=O)CC[C@]4(C)[C@H]3[C@@H](O)C[C@@]21C | 0.819% [at 26.4 µM, active compounds read high] (inactive)
8 | CCCCCCCCCCCCCCCC(=O)OCC | 0.214% (inactive)
9 | CC(O)CN (centres undefined) | 0.356% (inactive)
10 | O=C(O)Cc1ccc(OCCNC[C@H](O)c2ccccc2)cc1 | 0.429% [at 26.4 µM, active compounds read high] (inactive)
11 | O=C(O)c1c(Cl)ccc(Cl)c1Cl | -0.723% (inactive)
12 | CC(=O)c1ccc([N+](=O)[O-])cc1 | -0.387% (inactive)
13 | CCCCCCOC(=O)CCCCCCCC(=O)OCCCCCC | 1.04% (inactive)
14 | Cc1ccccc1N=C(N)N=C(N)N | -0.352% (inactive)

molecular target: KiSS-1 receptor (Homo sapiens) (UniProt Q969F8); assay: Human kisspeptin (KISS1R) small molecule agonists, calcium flux assay in KISS1R-HEK293 cells (AID 1920064; active = well fitted activation curve with a large enough effect in the repeat runs); conditions: KISS1R-HEK293, calcium flux fluorescence, agonist; series mostly up to 76.8 µM; activation: at the top concentration
Outline: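 Measures KISS1R agonism through calcium-sensitive dye fluorescence in stably transfected HEK293 cells, read for 3 min after pin-tool compound delivery; 15-point titrations in triplicate.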

KiSS-1 receptor (Homo sapiens), sequence (Q969F8 whole entry, looked up): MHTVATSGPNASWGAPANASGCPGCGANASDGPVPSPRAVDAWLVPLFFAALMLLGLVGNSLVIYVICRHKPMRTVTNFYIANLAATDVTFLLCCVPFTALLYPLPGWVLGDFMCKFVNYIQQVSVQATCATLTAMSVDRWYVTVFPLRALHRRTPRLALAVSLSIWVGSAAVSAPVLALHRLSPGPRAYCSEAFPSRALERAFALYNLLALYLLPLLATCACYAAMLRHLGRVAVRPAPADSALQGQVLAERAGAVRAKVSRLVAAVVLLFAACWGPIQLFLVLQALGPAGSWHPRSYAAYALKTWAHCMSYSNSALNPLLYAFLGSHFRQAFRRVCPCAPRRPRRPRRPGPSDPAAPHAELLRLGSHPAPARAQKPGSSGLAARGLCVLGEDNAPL

Row | Structure (SMILES) | activation
15 | CCOC(=O)C1=NN(c2ccccc2)C(=O)C1 | 1.96% (inactive)
16 | C=C(C)CS(=O)(=O)O | -1.47% (inactive)
17 | O=C(Cl)c1c(Cl)cccc1Cl | 1.67% (inactive)
18 | Cc1ccc2c(c1)CCCN2 | 1.63% (inactive)
19 | Cc1nc2ccc(CN(C)c3ccc(C(=O)N[C@@H](CCC(=O)O)C(=O)O)s3)cc2c(=O)[nH]1 | -0.453% [at 35.3 µM] (inactive)
20 | CCCCCCCCCCCCCOC(=O)CCSCCC(=O)OCCCCCCCCCCCCC | 1.75% [at 15.8 µM] (inactive)
21 | O=C=NCC1CCCC(CN=C=O)C1 (centres undefined) | 2.44% (inactive)
22 | OC/C=C/c1ccccc1 | -0.225% (inactive)
23 | CC(C)=CC=O | 0.822% (inactive)
24 | CC(=O)c1ccc(C)cc1 | -1.65% (inactive)
25 | CCCCCCCCCCCCOC(C)=O | -0.17% (inactive)
26 | CC1=C(C(=O)O)N2C(=O)[C@@H](NC(=O)[C@H](N)C3=CCC=CC3)[C@H]2SC1 | -0.321% [at 35.3 µM] (inactive)
27 | Oc1cc2ccccc2c2ccccc12 | 1.35% (inactive)
28 | CC(C)(C)c1ccc(N)cc1 | 0.701% (inactive)
29 | O=C1CCC(=O)N1Cl | 0.972% (inactive)
30 | COc1ccc(CCO)cc1 | -0.845% (inactive)
31 | CC(=O)OCC1=C(C(=O)O)N2C(=O)[C@@H](NC(=O)CSc3ccncc3)[C@H]2SC1 | 1.16% [at 35.3 µM] (inactive)
32 | COC(=O)C(C)=O | -0.0728% (inactive)
33 | SC1CCCC1 | 0.271% (inactive)
34 | CC(O)CC(C)O (centres undefined) | -3.04% (inactive)

Row | Structure (SMILES) | activation
35 | CN1C(C)(C)CC(O)CC1(C)C | 0.0184% (inactive)
36 | CC(C)CCC(=O)CCC(C)C | 1.77% (inactive)
37 | CCCCCCCCCCCCCCC | -0.187% (inactive)
38 | Nc1ccc2cc(S(=O)(=O)O)cc(O)c2c1N=Nc1ccccc1C(F)(F)F | -0.871% (inactive)
39 | CO/N=C1\CN(c2nc3c(cc2F)c(=O)c(C(=O)O)cn3C2CC2)CC1CN (centres undefined) | -0.557% [at 35.3 µM] (inactive)
40 | C=C(C)C(=O)OCCOP(=O)(O)OCCOC(=O)C(=C)C | -1.02% (inactive)
41 | C=C(C)C(=O)OCCOCCOC(=O)C(=C)C | -0.31% (inactive)
42 | CCCC(=O)O[C@]1(C(=O)COC(=O)CC)CC[C@H]2[C@@H]3CCC4=CC(=O)CC[C@]4(C)[C@H]3[C@@H](O)C[C@@]21C | -0.661% [at 15.8 µM] (inactive)
43 | O=Cc1ccccc1Cl | -1.85% (inactive)
44 | CC(C)=CCCC(C)CC(=O)O (centres undefined) | -3.12% (inactive)
45 | CC(C)(COC(=O)c1ccccc1)COC(=O)c1ccccc1 | 26.1% (inactive)
46 | CN(C)CCOC(=O)C(c1ccccc1)C1(O)CCCC1 (centres undefined) | -0.0402% [at 35.3 µM] (inactive)
47 | CCCC(=O)O[C@]1(C(=O)CO)CC[C@H]2[C@@H]3CCC4=CC(=O)CC[C@]4(C)[C@H]3[C@@H](O)C[C@@]21C | -0.282% [at 35.3 µM] (inactive)
48 | CCCCCCCCCCCCCCCC(=O)OCC | -0.614% (inactive)
49 | CC(O)CN (centres undefined) | 1.66% (inactive)
50 | O=C(O)Cc1ccc(OCCNC[C@H](O)c2ccccc2)cc1 | -0.17% [at 35.3 µM] (inactive)
51 | O=C(O)c1c(Cl)ccc(Cl)c1Cl | -2.53% (inactive)
52 | CC(=O)c1ccc([N+](=O)[O-])cc1 | -1.53% (inactive)
53 | CCCCCCOC(=O)CCCCCCCC(=O)OCCCCCC | 6.64% (inactive)
54 | Cc1ccccc1N=C(N)N=C(N)N | -2.05% (inactive)

tested on: not listed separately; assay: G protein-coupled receptor (GPCR) small molecule agonists, calcium flux assay: HEK293 wild type cell line counter screen (AID 1920065); conditions: HEK293 WT calcium flux, fluorescence, agonist mode; series mostly up to 57.6 µM; activation: at the top concentration
Outline: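 Readout: fluorescence at 480 nm excitation/540 nm emission, sampled at 1 s intervals for 3 min. Cells had been cultured 18 h, then dye-loaded 1 h at 37 C before compound or ATP addition.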

Row | Structure (SMILES) | activation
55 | CCOC(=O)C1=NN(c2ccccc2)C(=O)C1 | 0.361% (inactive)
56 | C=C(C)CS(=O)(=O)O | -0.324% (inactive)
57 | O=C(Cl)c1c(Cl)cccc1Cl | 0.117% (inactive)
58 | Cc1ccc2c(c1)CCCN2 | -0.0916% (inactive)
59 | Cc1nc2ccc(CN(C)c3ccc(C(=O)N[C@@H](CCC(=O)O)C(=O)O)s3)cc2c(=O)[nH]1 | -0.54% [at 26.5 µM] (inactive)
60 | CCCCCCCCCCCCCOC(=O)CCSCCC(=O)OCCCCCCCCCCCCC | -0.388% [at 11.8 µM] (inactive)
61 | O=C=NCC1CCCC(CN=C=O)C1 (centres undefined) | 0.388% (inactive)
62 | OC/C=C/c1ccccc1 | -0.428% (inactive)
63 | CC(C)=CC=O | -0.192% (inactive)
64 | CC(=O)c1ccc(C)cc1 | -1.35% (inactive)
65 | CCCCCCCCCCCCOC(C)=O | 1.07% (inactive)
66 | CC1=C(C(=O)O)N2C(=O)[C@@H](NC(=O)[C@H](N)C3=CCC=CC3)[C@H]2SC1 | 1.39% [at 26.5 µM] (inactive)
67 | Oc1cc2ccccc2c2ccccc12 | 4.24% (inactive)
68 | CC(C)(C)c1ccc(N)cc1 | 1.93% (inactive)
69 | O=C1CCC(=O)N1Cl | 0.416% (inactive)
70 | COc1ccc(CCO)cc1 | 0.0849% (inactive)
71 | CC(=O)OCC1=C(C(=O)O)N2C(=O)[C@@H](NC(=O)CSc3ccncc3)[C@H]2SC1 | 1.29% [at 26.5 µM] (inactive)
72 | COC(=O)C(C)=O | 1.65% (inactive)
73 | SC1CCCC1 | -1.03% (inactive)
74 | CC(O)CC(C)O (centres undefined) | -0.0199% (inactive)

Row | Structure (SMILES) | activation
75 | CN1C(C)(C)CC(O)CC1(C)C | -0.28% (inactive)
76 | CC(C)CCC(=O)CCC(C)C | -0.0294% (inactive)
77 | CCCCCCCCCCCCCCC | 0.117% (inactive)
78 | Nc1ccc2cc(S(=O)(=O)O)cc(O)c2c1N=Nc1ccccc1C(F)(F)F | 0.0028% (inactive)
79 | CO/N=C1\CN(c2nc3c(cc2F)c(=O)c(C(=O)O)cn3C2CC2)CC1CN (centres undefined) | -0.988% [at 26.5 µM] (inactive)
80 | C=C(C)C(=O)OCCOP(=O)(O)OCCOC(=O)C(=C)C | -0.222% (inactive)
81 | C=C(C)C(=O)OCCOCCOC(=O)C(=C)C | -1.19% (inactive)
82 | CCCC(=O)O[C@]1(C(=O)COC(=O)CC)CC[C@H]2[C@@H]3CCC4=CC(=O)CC[C@]4(C)[C@H]3[C@@H](O)C[C@@]21C | -0.97% [at 11.8 µM] (inactive)
83 | O=Cc1ccccc1Cl | 0.281% (inactive)
84 | CC(C)=CCCC(C)CC(=O)O (centres undefined) | 0.248% (inactive)
85 | CC(C)(COC(=O)c1ccccc1)COC(=O)c1ccccc1 | -1.58% (inactive)
86 | CN(C)CCOC(=O)C(c1ccccc1)C1(O)CCCC1 (centres undefined) | 0.0467% [at 26.5 µM] (inactive)
87 | CCCC(=O)O[C@]1(C(=O)CO)CC[C@H]2[C@@H]3CCC4=CC(=O)CC[C@]4(C)[C@H]3[C@@H](O)C[C@@]21C | -0.253% [at 26.5 µM] (inactive)
88 | CCCCCCCCCCCCCCCC(=O)OCC | -1.46% (inactive)
89 | CC(O)CN (centres undefined) | 1.36% (inactive)
90 | O=C(O)Cc1ccc(OCCNC[C@H](O)c2ccccc2)cc1 | 0.0522% [at 26.5 µM] (inactive)
91 | O=C(O)c1c(Cl)ccc(Cl)c1Cl | 0.273% (inactive)
92 | CC(=O)c1ccc([N+](=O)[O-])cc1 | -0.102% (inactive)
93 | CCCCCCOC(=O)CCCCCCCC(=O)OCCCCCC | 0.0742% (inactive)
94 | Cc1ccccc1N=C(N)N=C(N)N | 0.0625% (inactive)
